In PubChem BioAssay AID1779 (Sanford-Burnham Center for Chemical Genomics, 2009):
Hit rate of the full screen: of about 290,000 compounds, about 160 (0.055%) were called active. Many of the other results were omitted from the sample, so actives are more common in it than they were. Values without a mark were called inactive. Cut-off read from the data, not from the text of the source: active = inhibition above about 50%; inactive = the rest.

What follows are compounds tested against Tyrosine-protein phosphatase non-receptor type 22 (Homo sapiens) (UniProt Q9Y2R2) (assay: inhibitors of LYP phosphatase, biochemical, fluorescence intensity, uHTS (AID 1779;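 note: plate controls were vehicle with enzyme for no effect and no enzyme for full effect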)). Settings: recombinant LYP phosphatase, at 11.5 µM, hits give high values.
Tyrosine-protein phosphatase non-receptor type 22 (Homo sapiens), sequence (Q9Y2R2 whole entry, looked up): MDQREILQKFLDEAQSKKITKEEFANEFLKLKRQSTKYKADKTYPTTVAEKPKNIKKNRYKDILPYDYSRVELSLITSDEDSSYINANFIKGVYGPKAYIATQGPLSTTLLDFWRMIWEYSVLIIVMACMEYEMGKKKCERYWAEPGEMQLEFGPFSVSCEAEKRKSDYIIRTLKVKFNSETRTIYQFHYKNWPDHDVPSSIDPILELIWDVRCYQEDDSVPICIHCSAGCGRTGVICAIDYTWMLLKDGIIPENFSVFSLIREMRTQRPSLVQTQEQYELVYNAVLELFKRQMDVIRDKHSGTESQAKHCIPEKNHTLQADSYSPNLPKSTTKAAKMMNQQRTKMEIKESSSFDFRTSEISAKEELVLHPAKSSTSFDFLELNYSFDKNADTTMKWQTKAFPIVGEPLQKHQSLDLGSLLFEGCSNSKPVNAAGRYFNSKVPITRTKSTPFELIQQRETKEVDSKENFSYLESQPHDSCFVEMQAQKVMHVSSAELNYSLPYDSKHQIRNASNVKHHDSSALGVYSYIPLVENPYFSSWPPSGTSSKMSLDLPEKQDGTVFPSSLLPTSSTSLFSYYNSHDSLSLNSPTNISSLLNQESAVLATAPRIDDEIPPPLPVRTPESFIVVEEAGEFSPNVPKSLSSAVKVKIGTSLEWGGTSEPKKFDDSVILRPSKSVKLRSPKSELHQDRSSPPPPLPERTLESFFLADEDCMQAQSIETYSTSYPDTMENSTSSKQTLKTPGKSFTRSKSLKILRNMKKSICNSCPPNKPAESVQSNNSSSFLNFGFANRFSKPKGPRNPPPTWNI

| SMILES | inhibition |
| --- | --- |
| COc1ccc(C2CC(c3ccc(C)cc3)=NN2C(=O)CCC(=O)O)cc1OC (centres undefined) | 89.2% (active) |
| O=C(NCCCN1CCCC1=O)c1csc2ccccc12 | -6.7% |
| COc1cccc(/C=N/NC(=O)c2cc3cc([N+](=O)[O-])ccc3s2)c1O | 73.6% (active) |
| CCCOc1ccc(/C=N/NC(=O)CSc2ccccn2)cc1OC | 0.2% |
| O=C(N=C1c2ccccc2CN1c1cccc(Cl)c1)c1cccnc1 | -6.2% |
| Cc1ccc2sc(NNC(=O)c3cc(=O)c4ccccc4o3)nc2c1C | 1.8% |
| CC(C)CC(=O)Nc1ccc(C(=O)CN2CCN(c3ccc(O)cc3)CC2)cc1 | -9.4% |
| COCCCNc1nc2c(-c3ccc(C)cc3)nnn2c2ccccc12 | -6.1% |
| OC(COC(c1ccccc1)c1ccccc1)CN1CCOCC1 (centres undefined) | 1.2% |
| CCCNS(=O)(=O)c1ccc(NC(=O)c2cccnc2)cc1 | -7.3% |
| CC1(C)Nc2ccccc2C(=O)N1c1ccccc1 | -11.8% |
| COc1ccc(OC(C)C(=O)N2CC(C)OC(C)C2)cc1 (centres undefined) | 63.6% (active) |
| O=C(O)C1CCCCC1C(=O)Nc1ccc(Cl)cc1 (centres undefined) | -1.6% |
| Clc1ccccc1CNCC1CCCO1 (centres undefined) | -13.9% |
| COc1cc(/C=C2/SC(=S)N(CCC(=O)Nc3ccc(C(=O)O)cc3)C2=O)cc(OC)c1OC | -0.9% |
| COc1cc(/C=N/NC(=O)c2cc(-c3ccccc3)nc3ccccc23)ccc1O | -1.5% |
| O=C(Nc1ccccc1C(=O)NCCc1ccccc1)c1ccco1 | -1.8% |
| O=C(Cn1nc(Cc2cccnc2)c2ccccc2c1=O)Nc1cc(F)ccc1F | -6.7% |
| CCOc1ccc(Cl)cc1/C=N/NC(=O)c1ccccc1 | -4.5% |
| Cn1nc(C(C)(C)C)cc1NC(=O)Nc1ccc(Cl)cc1 | 0% |
| CC(C)CNC(=O)C1CCCN(C(=O)NCc2ccccc2)C1 (centres undefined) | -8.2% |
| COc1cc(C2SCC(=O)N2CCCN(C)C)cc(OC)c1OC (centres undefined) | -6.3% |
| COc1ccc2cc(C(C)c3nc4ccccc4c(=O)n3N)ccc2c1 (centres undefined) | 4.5% |
| Cc1cc(=O)n2c(n1)NC(Nc1cccc(C)c1C)=NC2c1ccc(F)cc1 (centres undefined) | -3.8% |

| SMILES | inhibition |
| --- | --- |
| CC(=O)Nc1ccc(NC(=O)CSc2ccc(-c3sc(C)nc3C)nn2)cc1 | -10.3% |
| CSCCC(NC(=O)c1ccccc1)C(=O)N(C)CC(=O)Nc1ccc(N2CCOCC2)cc1 (centres undefined) | -6.8% |
| Cc1ccc(NC(=O)c2cccc3ccccc23)cc1 | -8.7% |
| c1ccc(-c2cc(N3CCOCC3)nc3ccccc23)cc1 | 2.6% |
| Cc1ccc(C(C(=O)NC2CCCC2)N2CCc3ccccc32)cc1 (centres undefined) | 0.4% |
| COc1ccc(N(CC(=O)NC(C)C)C(=O)CCC(=O)Nc2ccccn2)cc1 | 67.8% (active) |
| O=C(O)C1CCCCC1C(=O)Nc1ccc(F)c(F)c1 (centres undefined) | 51.4% (active) |
| CN(C)CCCNc1nc(-c2ccccc2)nc2ccccc12 | -1.4% |
| CCOC(=O)c1c(-c2ccc(-c3ccccc3)cc2)csc1NC(=O)C1C2CCC(O2)C1C(=O)O (centres undefined) | 20.8% |
| Cc1c(-n2c(=S)[nH]c3ccccc3c2=O)c(=O)n(-c2ccccc2)n1C | -7.5% |
| Cc1ccccc1Cn1cc(NC(=O)c2nn(C)cc2Cl)cn1 | 60.2% (active) |
| O=S(=O)(CCc1ccncc1)C1Cc2cccc3cccc1c23 (centres undefined) | -6.1% |
| CN1CCN(S(=O)(=O)c2cccc(C(=O)NCCOc3ccccc3F)c2)CC1 | -15.4% |
| Cc1cc(C)cc(OCC(=O)N/N=C/c2ccncc2)c1 | -10.7% |
| COc1ccc(/C=N\NC(=O)COc2ccccc2)c(C(=O)O)c1OC | 2.3% |
| N/C(=N\N=C\c1ccco1)SC1CC(=O)N(c2ccccc2)C1=O (centres undefined) | -2.9% |
| COc1cc2c(C#N)c(N3CCCC3)nc(N)c2c(N)n1 | -2.4% |
| CCN(CC)CCNC(=O)C1CCN(S(=O)(=O)N2CCCCC2)CC1 | -7.2% |
| O=C(CS(=O)CC(=O)Nc1ccc(Cl)cc1)NCC1OCCc2ccccc21 (centres undefined) | 52.3% (active) |
| CC1(C)c2ccccc2N2CC(=O)N[C@@]21/C=C/C=C/c1ccccc1 | 8.6% |
| S=C(NCc1ccccc1Cl)NC1CCCC1 | -7.7% |
| COc1ccc(C2C(C#N)=C(N)Oc3cc(C)n(CCN4CCOCC4)c(=O)c32)cc1OC (centres undefined) | -4.7% |
| O=C1/C(=C2\C(=O)N(Cc3ccc(F)cc3)c3ccccc32)SC(=S)N1CCS(=O)(=O)O | -1.2% |
| c1ccc2c(c1)NC1(CCCC1)n1c-2nc2ccccc21 | -16.8% |

| SMILES | inhibition |
| --- | --- |
| Cc1ccc(N=Nc2c(O)n(CN3CCOCC3)c3ccccc23)cc1 | 72% (active) |
| CC(C)n1c(C(=O)OCC(=O)NCc2ccc3c(c2)OCO3)cc2occc21 | 59.5% (active) |
| Cc1ccc2c(c1)N(C(=O)CCC(=O)NCc1cccc(Cl)c1)CC(C)O2 (centres undefined) | -4% |
| Cc1cc(NC(=O)COC(=O)COc2ccc(Cl)cc2C)c([N+](=O)[O-])cc1C | 5.9% |
| CCOC(=O)c1cnc2c(Cl)cccc2c1NCCN1CCOCC1 | -9.2% |
| Cc1c(N=Nc2ccc(O)cc2)c(=O)n(-c2ccccc2)n1C | -2.3% |
| O=C(c1c(F)cccc1F)N1CCC(O)(c2cccnc2)CC1 | -8.4% |
| Cn1c(C(=O)NC2CCCCC2)cc2sccc21 | -4.8% |
| Cc1ccc(C(=O)c2no[n+]([O-])c2C(=O)c2ccc(C)cc2)cc1 | -5.8% |
| O=C(c1ccncc1)N1CCN(C(=O)c2ccncc2)CC1 | 67% (active) |
| CS(=O)(=O)N(CC(=O)Nc1ccccc1Br)Cc1ccccc1 | -4.5% |
| Cc1nn(Cc2ccc(Cl)cc2)c(C)c1NC(=O)CSc1n[nH]c(C)c1[N+](=O)[O-] | -3.2% |
| COc1cccc(C(=O)NNC(=O)C(=O)N2CCCCC2)c1 | -8.5% |
| Cc1nc2ccccc2cc1C(=O)NCc1ccco1 | 1.1% |
| COc1ccc(NC(=O)CN2C(=O)/C(=C3\SC(=S)N(C4CCS(=O)(=O)C4)C3=O)c3ccccc32)cc1 (centres undefined) | -5.2% |
| C=CCN(CC=C)C(=S)NC(=O)/C=C/c1ccc(C)cc1 | 65.4% (active) |
| CCOC(=O)c1c(-c2cccc3ccccc23)csc1NC(=O)C1C2CCC(O2)C1C(=O)O (centres undefined) | 4.2% |
| CC(=O)N1CCCN(Cc2cn(-c3cccc(C)c3)nc2-c2cccc(F)c2)CC1 | -2.6% |
| Cc1ccc(C)c(CN2C(=O)COc3ccccc32)c1 | -5.6% |
| CCOC(=O)c1ccc(NC(=O)c2nn(CC)cc2Br)cc1 | -4.5% |
| COc1ccc(OC)c2c1nc1n2CCS1 | -2.7% |
| COc1ccc(C2=NN(C(=O)CCC(=O)O)C(c3ccc(OC)c(OC)c3)C2)cc1 (centres undefined) | -7.5% |
| CCOC(=O)c1ccc(NC(=S)NC(=O)c2nn(CC)cc2Br)cc1 | 1.9% |
| CCN(CC)CCNC(=O)Cc1nn(CC)c(=O)c2ccccc12 | -9.1% |

| SMILES | inhibition |
| --- | --- |
| COc1ccc(-c2cc(C)no2)cc1S(=O)(=O)N1CCN(c2ccccn2)CC1 | -10.6% |
| CCC(=O)N1CCc2nc(-c3ccccc3)sc2C1 | -5.1% |
| COc1ccc(C(=O)NCCNC(C)=O)cc1S(=O)(=O)NCc1ccc(Cl)cc1 | -8.9% |
| CSc1nsc(SCC(=O)Nc2cccc(C(=O)O)c2)n1 | -1.3% |
| O=C(COC(=O)COc1ccc(Cl)cc1)Nc1ccc(F)c([N+](=O)[O-])c1 | 2.2% |
| CCN(CC)C(=O)c1sc(NC(=O)Cc2ccccc2)c(C#N)c1C | -7.8% |
| O=C(NCc1ccco1)c1ccc2ccccc2n1 | 56.3% (active) |
| CC(=O)N(C)c1ccc(NC(=S)Nc2cccc3ccccc23)cc1 | -2.8% |
| CCN(CCO)Cc1csc2ccc(C(C)(C)C)cc12 | 52.5% (active) |
| CCOc1ccc(NC(=O)CN(c2ccc(C)cc2)S(=O)(=O)c2c(C)nn(C)c2C)cc1 | -8.4% |
| COCCNC(=O)c1c(CSc2ccccc2)noc1C(=O)NCc1ccccc1 | -2.5% |
| Cc1cc2nc(Cl)c(Cl)nc2cc1C | -2.6% |
| Cc1cccc(NC(=O)c2ccc(OC3CSC3)cc2)c1 | -5% |
| Cc1ccccc1NS(=O)(=O)c1cc(S(C)(=O)=O)ccc1Cl | -0.4% |
| CCOC(=O)C1CCN(C(=O)Nc2ccc3nc(C)c(C)nc3c2)CC1 | -2.2% |
| O=c1c(-c2ccccc2)c(O)c2c(n1-c1ccccc1)CCCC2 | 66.2% (active) |
| O=C(CN1C(=O)c2ccccc2C1=O)N1CCN=C1c1ccccc1 | -8.9% |
| CCC(C)NCCOCCOc1ccc(Cl)cc1Br (centres undefined) | -3.3% |
| Cc1cccc(OCC(=O)Nc2nnn(C)n2)c1C | -6.4% |
| CCOC(=O)C1=C(C)NC(=S)NC1c1ccc(-c2cccc(Cl)c2C)o1 (centres undefined) | 8.2% |
| O=C(O)C1Nc2c(cccc2C(F)(F)F)C2C=CCC12 (centres undefined) | -2.1% |
| COc1ccccc1NC(=O)CSc1nnc(Cc2cccn2C)n1-c1ccc(F)cc1 | 1.1% |
